Assay [1] is described as follows: HepG2 liver cancer cell viability effects, profiling panel, resazurin fluorescence, 24 h, PK04 Diversity Set (AID 1172). Further: test concentration not given here. The settings on record: higher = more signal.
Assay [2] can be described thus: basal S. cerevisiae growth modulation, no modifier, primary screen, OD600, strain BY4716, 24 h, basal condition (AID 1173). Conditions: OD600, 24 h, higher = more signal, called active from +8 up or from −8 down.
A short description of assay [3]: MM1S myeloma cell viability, profiling panel, resazurin fluorescence, basal, 24 h, PK04 Diversity Set (AID 1174).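 Further: MM1S multiple myeloma cell line; test concentration not given here.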 Conditions: higher = more signal, called active from +8 up or from −8 down. (The colour change of resazurin is a common sign of viable cells or microbes.)
Assay [4] deals with Dihydroorotate dehydrogenase (quinone), mitochondrial (Plasmodium falciparum (isolate 3D7)) (UniProt Q08210). The experiment in a line: PfDHODH enzyme inhibitors, primary screen, biochemical, C-terminal His tag, absorbance 600 nm (AID 1175).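 Further: recombinant parasite enzyme with a five histidine tag at its C terminus; test concentration not given here.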 Conditions: DCIP absorbance 600 nm, higher = more signal, called active from +8 up or from −8 down.
Assay [5] in a line: P. aeruginosa biofilm formation inhibitors, primary screen, strain PAO1, LB-PBS medium, absorbance 600 nm (AID 1176). Further: test concentration not given here. Conditions: P. aeruginosa PAO1 growth/biofilm, A600, 12 h; higher = more signal.
Assay [6] can be described thus: S. cerevisiae RM11-1a growth modifiers, primary screen, strain RM11-1a, OD600, basal, 24 h (AID 1177).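 Further: cultures grown under basal conditions with no added stressor; test concentration not given here.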 The settings on record: OD600, 24 h, higher = more signal, called active from +8 up or from −8 down.
A short description of assay [7]: E. coli acrAB mutant growth effects, primary screen, E. coli filamentation inducers, strain DRC39, OD650, 24 h (AID 1178).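 Further: growth measured as culture turbidity by optical density at 650 nm; test concentration not given here.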 Conditions: higher = more signal, called active from +8 up or from −8 down.
Assay [8] in a line: E. coli acrAB mutant growth effects, primary screen, E. coli filamentation inducers, strain DRC39, OD650, 48 h (AID 1179).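 Further: screen aims at cell division blockers that make cells filament.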 The settings on record: E. coli DRC39 delta-acrAB growth, higher = more signal, called active from +8 up or from −8 down.
Assay [9] is described as follows: RPMI8226 myeloma cell viability, profiling panel, resazurin fluorescence, basal, 24 h, PK04 Diversity Set (AID 1180).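 Further: RPMI8826 multiple myeloma cell line at 5000 cells per well; test concentration not given here.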 Conditions: higher = more signal.
The target of assay [10] is E3 ubiquitin-protein ligase XIAP (Homo sapiens) (UniProt P98170). The experiment in a line: XIAP binders, primary screen, biophysical, small-molecule microarray, fluorescence 635 nm (AID 1181).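 Further: score merges 667 nm emission and signal to noise over triplicate slides.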 Conditions: small-molecule microarray binding, higher = more signal.

Calls of active or inactive are those of the source. Unless noted, how the calls were made is not given here.

Sequence of Dihydroorotate dehydrogenase (quinone), mitochondrial (Plasmodium falciparum (isolate 3D7)) (Q08210 whole entry, looked up): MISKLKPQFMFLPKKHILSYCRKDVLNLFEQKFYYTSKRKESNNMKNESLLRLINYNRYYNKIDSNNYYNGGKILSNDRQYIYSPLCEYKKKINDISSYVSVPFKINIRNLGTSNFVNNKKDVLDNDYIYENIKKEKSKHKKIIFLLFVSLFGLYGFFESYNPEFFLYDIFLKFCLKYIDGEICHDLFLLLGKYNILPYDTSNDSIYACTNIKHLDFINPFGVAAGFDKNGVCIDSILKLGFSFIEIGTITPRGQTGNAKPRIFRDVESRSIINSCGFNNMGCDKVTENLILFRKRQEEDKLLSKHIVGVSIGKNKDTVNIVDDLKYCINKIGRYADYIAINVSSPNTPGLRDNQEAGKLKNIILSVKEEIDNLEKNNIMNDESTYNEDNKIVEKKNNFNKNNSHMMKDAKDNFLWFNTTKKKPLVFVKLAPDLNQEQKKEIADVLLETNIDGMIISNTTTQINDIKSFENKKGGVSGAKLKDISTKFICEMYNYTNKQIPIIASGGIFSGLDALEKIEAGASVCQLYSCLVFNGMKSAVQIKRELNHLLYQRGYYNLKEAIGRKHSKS
Sequence of E3 ubiquitin-protein ligase XIAP (Homo sapiens) (P98170 whole entry, looked up): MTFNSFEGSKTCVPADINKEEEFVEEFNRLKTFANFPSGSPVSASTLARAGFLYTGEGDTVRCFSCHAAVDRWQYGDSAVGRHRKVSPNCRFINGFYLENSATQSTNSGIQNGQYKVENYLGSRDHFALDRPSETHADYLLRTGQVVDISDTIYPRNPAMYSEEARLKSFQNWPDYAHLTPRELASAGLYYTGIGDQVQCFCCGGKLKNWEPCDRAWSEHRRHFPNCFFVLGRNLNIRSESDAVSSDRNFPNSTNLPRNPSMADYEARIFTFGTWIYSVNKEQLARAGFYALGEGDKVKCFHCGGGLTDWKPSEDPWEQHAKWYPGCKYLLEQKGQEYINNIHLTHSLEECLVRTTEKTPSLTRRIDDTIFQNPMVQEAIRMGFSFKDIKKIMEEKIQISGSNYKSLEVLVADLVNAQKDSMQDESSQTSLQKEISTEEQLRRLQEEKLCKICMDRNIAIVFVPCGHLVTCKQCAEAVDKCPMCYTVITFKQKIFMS

Consider `COC(=O)[C@]1(Cc2ccccc2)N=C(c2ccc(OCCCO)cc2)O[C@@H]1c1ccccc1N=[N+]=[N-]`, for which the z-score in assay [1] is -2.66; in assay [2], -1.45 (inactive); in assay [3], -4.47 (inactive); in assay [5], 1.69 (inactive); in [6] it was 0.285 (inactive); in [7] it was 0.2 (inactive). Further, the z-score in assay [8] is -1.19 (inactive); in assay [9], -7.02. Besides, the values for the composite z-score in assay [4] and in [10] were 1.16 (inactive) and 0.336, respectively.

With `COC(=O)c1c(CC[C@@H](CO)NC(=O)N[C@H](Cc2ccccc2)Cn2cc(-c3ccccn3)nn2)oc(C(C)=O)c1C(=O)OC`, the z-score in assay [1] is -1.62; in assay [2] it was -0.295 (inactive); in [3], -1.13 (inactive); in [5], -0.0149 (inactive); in assay [6], -0.559 (inactive); in assay [7] it was -0.347 (inactive). For the same compound, the z-score is -0.793 (inactive) in assay [8] and -0.857 in assay [9]. In addition, the composite z-score in assay [4] was 0.0502 (inactive); in [10], -0.135.

In the case of `C=CCNC(=O)[C@H]1[C@@H]2C(=O)O[C@@H](c3ccccc3)[C@@H](c3ccccc3)N2[C@@H](c2ccc(OCCO)cc2)[C@]12C(=O)Nc1ccc(C#CCC(C(=O)OC)C(=O)OC)cc12`, the z-score in assay [1] was 0.47; in [2], 1.62 (inactive); in [3], -0.447 (inactive); in assay [5], 2.63 (inactive); in assay [6] it was 2.22 (inactive); in assay [7], 0.634 (inactive). Besides, the z-score in assay [8] was -0.115 (inactive); in assay [9], -2.64. In addition, the figures for the composite z-score in assay [4] and in [10] were 0.26 (inactive) and 0.0975, respectively.

As for `CCCNC(=O)[C@@]1(Sc2ccc(C)cc2)CC(=O)N(Cc2ccccc2C(F)(F)F)[C@@H]1c1ccc(CO)cc1I`, the z-score is -0.103 in assay [1]; -3.06 (inactive) in [2]; -2.54 (inactive) in assay [3]; 0.298 (inactive) in assay [5]; -1.68 (inactive) in [6]; 0.044 (inactive) in assay [7]. The z-score in [8] was -0.478 (inactive); in assay [9], -2.15. Moreover, the composite z-score in assay [4] was -0.469 (inactive); in [10], -0.181.

Consider `O=C1C2C=CC(C(O)C=Cc3ccc([N+](=O)[O-])cc3)N(n3cnnc3)C2C(=O)N1Cc1ccccc1` (stereo not given), for which the z-score was 0.178 in [1]; -0.586 (inactive) in [2]; -0.519 (inactive) in [3]; 0.601 (inactive) in [5]; -0.155 (inactive) in assay [6]; -0.866 (inactive) in assay [7]. Besides, the values for the z-score in assay [8] and in assay [9] were -0.721 (inactive) and -0.647, respectively. For the same compound, the figures for the composite z-score in assay [4] and in assay [10] were 0.607 (inactive) and -0.236, respectively.

Consider `O=C1NC(=O)C2C1C=CC(C(O)C=Cc1ccc([N+](=O)[O-])cc1)N2Nc1ccc(Cl)cc1Cl` (stereo not given), for which the z-score was -1.22 in [1]; -6.66 (inactive) in [2]; -1.19 (inactive) in assay [3]; 0.807 (inactive) in [5]; 0.379 (inactive) in assay [6]; 0.178 (inactive) in assay [7]. Also, the z-score in assay [8] is -1.04 (inactive); in assay [9], -0.615. The composite z-score was 0.139 (inactive) in assay [4] and -0.197 in [10].

With `COCCOC(=O)N1C(=O)[C@@]2(c3cc(C#Cc4ccc(OC)cc4)ccc31)[C@H](c1ccc(O)cc1)N1[C@H](c3ccccc3)[C@H](c3ccccc3)OC(=O)[C@H]1[C@@H]2C(=O)Nc1nc2ccccc2s1`, the z-score in assay [1] is -0.719; in assay [2], -0.442 (inactive); in assay [3] it was -0.72 (inactive); in assay [5] it was 0.819 (inactive); in assay [6], 0.363 (inactive); in [7], -0.184 (inactive). The figures for the z-score in assay [8] and in assay [9] were -0.0404 (inactive) and -0.61, respectively. In addition, the composite z-score in assay [4] was -0.455 (inactive); in [10], 0.0345.

Turning to `CCCC1(C(=O)OC)C=C2C(=C(c3ccccc3)C(=O)C2C)CN1` (stereo not given), the z-score is -0.913 in assay [1]; 0.629 (inactive) in assay [2]; -1.85 (inactive) in assay [3]; 0.246 (inactive) in assay [5]; -0.0834 (inactive) in assay [6]; -0.0785 (inactive) in assay [7]. Besides, the z-score in assay [8] was -0.181 (inactive); in assay [9], -0.77. Moreover, the composite z-score in assay [4] was -1.68 (inactive); in assay [10], 0.192.

Turning to `Cc1ccc(S[C@]2(C(=O)O)CC(=O)N(Cc3ccccc3C(F)(F)F)[C@@H]2c2ccc(CO)cc2I)cc1`, the z-score in assay [1] is 0.484; in [2], -5.47 (inactive); in assay [3], -2.29 (inactive); in assay [5], 0.304 (inactive); in assay [6] it was -1.22 (inactive); in [7], 0.0985 (inactive). For the same compound, the z-score in [8] is -0.367 (inactive); in [9] it was -1.78. Besides, the composite z-score in assay [4] is -0.358 (inactive); in [10] it was -0.0076.

With `NC(=O)[C@@]1(Cc2ccccc2)N=C(c2ccc(OCCCO)cc2)O[C@H]1c1ccccc1`, the z-score in assay [1] is -0.815; in assay [2], -1.05 (inactive); in assay [3] it was 0.597 (inactive); in assay [5] it was 0.466 (inactive); in [6], -0.541 (inactive); in assay [7], 1.54 (inactive). In addition, the z-score was 0.915 (inactive) in [8] and -0.0693 in assay [9]. The composite z-score is 0.842 (inactive) in [4] and 0.225 in [10].

Take `C#CCN(C/C=C/c1ccccc1)[C@H](CO)c1ccccc1`: the z-score was -0.832 in assay [1]; -16.9 (active) in assay [2]; -1.19 (inactive) in assay [3]; -0.128 (inactive) in [5]; -1.31 (inactive) in [6]; -0.338 (inactive) in assay [7]. The figures for the z-score in [8] and in assay [9] were -1.7 (inactive) and -1.45, respectively. Moreover, the composite z-score in assay [4] was 0.716 (inactive); in assay [10], -0.167.

Values taken from PubChem BioAssay.
